# Results from PubChem BioAssay (NCATS).
# Inconclusive results are not listed. Values without a mark were called inactive. Calls of active or inactive are those of the source. Calls come from the whole dose curve; as a rule, active = well fitted cell-killing curve with a large enough effect; inconclusive = small, poorly fitted or top-dose-only effect, or effect the other way; inactive = no such curve, though single readings can be large or run the other way.
# Legend:
# [1] = Quantitative High-Throughput drug screen in 47 multiple myeloma cell lines against the NCATS MIPE library collection: MM1R_ATCC cell viability assay (AID 1918981); note: nearly all actives have a fitted effect of over 35% in size; note: potency is the fitted concentration of half-maximal effect
# Method in brief: (§1)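 Readout: median RLU from CellTiter-Glo after 5 min at room temperature. Preceding step was 48 h drug treatment of 500 cells/well at 37 °C, 5% CO2, with DMSO-only and media-only control wells.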
# [2] = Quantitative High-Throughput drug screen in 47 multiple myeloma cell lines against the NCATS MIPE library collection: LP1_DSMZ cell viability assay (AID 1918982); note: nearly all actives have a fitted effect of over 35% in size; note: potency is the fitted concentration of half-maximal effect
# Method in brief: as §1
# [3] = Quantitative High-Throughput drug screen in 47 multiple myeloma cell lines against the NCATS MIPE library collection: KMS28PE_JCRB cell viability assay (AID 1918983); note: nearly all actives have a fitted effect of over 35% in size; note: potency is the fitted concentration of half-maximal effect
# Method in brief: as §1
# [4] = Quantitative High-Throughput drug screen in 47 multiple myeloma cell lines against the NCATS MIPE library collection: L363_DSMZ cell viability assay (AID 1918984); details: L363 myeloma viability, CellTiter-Glo ATP luminescence, 48 h; viability (% of control): at 45.8 µM (top of the series); note: nearly all actives have a fitted effect of over 40% in size
# Method in brief: as §1
# [5] = Quantitative High-Throughput drug screen in 47 multiple myeloma cell lines against the NCATS MIPE library collection: OCIMY5_PLB cell viability assay (AID 1918988); note: nearly all actives have a fitted effect of over 65% in size; note: potency is the fitted concentration of half-maximal effect
# Method in brief: as §1
# [6] = Quantitative High-Throughput drug screen in 47 multiple myeloma cell lines against the NCATS MIPE library collection: UTMC2_PLB cell viability assay (AID 1919868); details: CellTiter-Glo ATP luminescence, 48 h; viability (% of DMSO control): at 45.8 µM (top of the series); note: nearly all actives have a fitted effect of over 55% in size; note: potency is the fitted concentration of half-maximal effect
# Method in brief: as §1
# [7] = Quantitative High-Throughput drug screen in 47 multiple myeloma cell lines against the NCATS MIPE library collection: PE2_PLB cell viability assay (AID 1919869); note: nearly all actives have a fitted effect of over 35% in size; note: potency is the fitted concentration of half-maximal effect
# Method in brief: as §1
# [8] = Quantitative High-Throughput drug screen in 47 multiple myeloma cell lines against the NCATS MIPE library collection: OPM2_DSMZ cell viability assay (AID 1919872); note: nearly all actives have a fitted effect of over 30% in size; note: potency is the fitted concentration of half-maximal effect
# Method in brief: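 Myeloma cell lines, 500 cells per well, exposed to MIPE 4.0 library compounds for 48 h at 37C, 5% CO2. Viability from ATP by CellTiter-Glo luminescence; normalised to DMSO (100%) and media-only (0%) wells.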
# [9] = Quantitative High-Throughput drug screen in 47 multiple myeloma cell lines against the NCATS MIPE library collection: KMS11_JCRBsus cell viability assay (AID 1919873); note: nearly all actives have a fitted effect of over 50% in size; note: potency is the fitted concentration of half-maximal effect
# Method in brief: as §1
# [10] = Quantitative High-Throughput drug screen in 47 multiple myeloma cell lines against the NCATS MIPE library collection: KMS28BM_JCRB cell viability assay (AID 1919874); note: nearly all actives have a fitted effect of over 35% in size; note: potency is the fitted concentration of half-maximal effect
# Method in brief: as §1
# [11] = Quantitative High-Throughput drug screen in 47 multiple myeloma cell lines against the NCATS MIPE library collection: OCIMY7_PLB cell viability assay (AID 1918987); details: OCI-MY7 myeloma viability, CellTiter-Glo ATP, 48 h; viability (% of DMSO): at 45.8 µM (top of the series); note: nearly all actives have a fitted effect of over 65% in size; note: potency is the fitted concentration of half-maximal effect
# Method in brief: as §1
# [12] = Quantitative High-Throughput drug screen in 47 multiple myeloma cell lines against the NCATS MIPE library collection: XG1_PLB cell viability assay (AID 1919866); note: nearly all actives have a fitted effect of over 35% in size; note: potency is the fitted concentration of half-maximal effect
# Method in brief: as §1
# [13] = Quantitative High-Throughput drug screen in 47 multiple myeloma cell lines against the NCATS MIPE library collection: PCM6_Riken cell viability assay (AID 1919870); note: nearly all actives have a fitted effect of over 30% in size; note: potency is the fitted concentration of half-maximal effect
# Method in brief: as §1
# [14] = Quantitative High-Throughput drug screen in 47 multiple myeloma cell lines against the NCATS MIPE library collection: OPM1_PLB cell viability assay (AID 1918989); note: nearly all actives have a fitted effect of over 40% in size; note: potency is the fitted concentration of half-maximal effect
# Method in brief: as §1
# [15] = Quantitative High-Throughput drug screen in 47 multiple myeloma cell lines against the NCATS MIPE library collection: SKMM1_PLB cell viability assay (AID 1919863); details: SKMM1 myeloma viability, CellTiter-Glo ATP, 48 h; viability: active compounds read low; note: nearly all actives have a fitted effect of over 35% in size; note: potency is the fitted concentration of half-maximal effect
# Method in brief: as §1
# [16] = Quantitative High-Throughput drug screen in 47 multiple myeloma cell lines against the NCATS MIPE library collection: U266_ATCC cell viability assay (AID 1919864); note: nearly all actives have a fitted effect of over 35% in size; note: potency is the fitted concentration of half-maximal effect
# Method in brief: as §1
# [17] = Quantitative High-Throughput drug screen in 47 multiple myeloma cell lines against the NCATS MIPE library collection: XG6_PLB cell viability assay (AID 1919865); note: nearly all actives have a fitted effect of over 40% in size; note: potency is the fitted concentration of half-maximal effect
# Method in brief: as §1
# [18] = Quantitative High-Throughput drug screen in 47 multiple myeloma cell lines against the NCATS MIPE library collection: VP6_DJ cell viability assay (AID 1919867); note: nearly all actives have a fitted effect of over 40% in size; note: potency is the fitted concentration of half-maximal effect
# Method in brief: as §1
# [19] = Quantitative High-Throughput drug screen in 47 multiple myeloma cell lines against the NCATS MIPE library collection: RPMI8226_ATCC cell viability assay (AID 1919871); note: nearly all actives have a fitted effect of over 30% in size; note: potency is the fitted concentration of half-maximal effect
# Method in brief: as §1
# [20] = Quantitative High-Throughput drug screen in 47 multiple myeloma cell lines against the NCATS MIPE library collection: KMS34_JCRB cell viability assay (AID 1918985); note: nearly all actives have a fitted effect of over 40% in size; note: potency is the fitted concentration of half-maximal effect
# Method in brief: as §1
smiles,measurement,setting,value
C=C[C@@H]1CN2CCC1C[C@@H]2C(O)c1ccnc2ccc(OC)cc12 (stereo partly specified),Potency,[1],18.7 µM (active)
same,Potency,[2],inactive
same,Potency,[3],16.6 µM (active)
same,Potency,[4],inactive
same,Potency,[5],3.32 µM (active)
same,Potency,[6],inactive
same,Potency,[7],inactive
same,Potency,[8],inactive
same,Potency,[9],inactive
same,Potency,[10],inactive
COC(=O)[C@H](c1ccccc1Cl)N1CCc2sccc2C1,Potency,[1],inactive
same,Potency,[2],inactive
same,Potency,[3],inactive
same,Potency,[11],20.9 µM (active)
same,Potency,[12],inactive
same,Potency,[6],inactive
same,Potency,[7],inactive
same,Potency,[13],inactive
same,Potency,[8],inactive
same,Potency,[9],inactive
same,Potency,[10],inactive
CNC1CCC(N(Cc2cccc(-c3ccncc3)c2)C(=O)c2sc3ccccc3c2Cl)CC1 (stereo unspecified),Potency,[1],18.7 µM (active)
same,Potency,[2],26.4 µM (active)
same,Potency,[3],23.5 µM (active)
same,Potency,[11],10.5 µM (active)
same,Potency,[5],18.7 µM (active)
same,Potency,[14],8.33 µM (active)
same,Potency,[15],18.7 µM (active)
same,Potency,[16],16.6 µM (active)
same,Potency,[17],8.33 µM (active)
same,Potency,[12],9.35 µM (active)
same,Potency,[18],8.33 µM (active)
same,Potency,[6],10.5 µM (active)
same,Potency,[7],10.5 µM (active)
same,Potency,[13],8.33 µM (active)
same,Potency,[9],8.33 µM (active)
same,Potency,[10],18.7 µM (active)
CC(=O)NCCC(=O)N[C@@H](CCC(N)=O)C(=O)N[C@@H](CO)C(=O)N[C@@H](CCC(N)=O)C(=O)N[C@@H](CCC(N)=O)C(=O)N[C@H](C(=O)N[C@@H](Cc1ccccc1)C(=O)N[C@]1(C)CCCCCCC=CCCC[C@@](C)(C(=O)N[C@@H](CCC(N)=O)C(=O)N[C@@H](CC(N)=O)C(N)=O)NC(=O)[C@H](CC(C)C)NC(=O)[C@H](CC(C)C)NC(=O)[C@@H](CCCNC(=N)N)NC(=O)[C@H](Cc2c[nH]c3ccccc23)NC(=O)[C@H](CC(C)C)NC(=O)[C@H](CC(N)=O)NC1=O)[C@H](C)O,Potency,[1],26.4 µM (active)
same,Potency,[2],20.9 µM (active)
same,Potency,[3],18.7 µM (active)
same,Potency,[11],20.9 µM (active)
same,Potency,[14],26.4 µM (active)
same,Potency,[15],16.6 µM (active)
same,Potency,[7],20.9 µM (active)
same,Potency,[19],9.35 µM (active)
COc1ccc(Cn2ccc3ccc(C(=O)NO)cc32)cc1,Potency,[1],inactive
same,Potency,[2],16.6 µM (active)
same,Potency,[3],inactive
same,Potency,[11],9.35 µM (active)
same,Potency,[17],14.8 µM (active)
same,Potency,[18],9.35 µM (active)
same,Potency,[8],inactive
same,Potency,[10],inactive
CON(C)C(=O)N1N=C(c2cc(F)ccc2F)S[C@]1(CCCN)c1ccccc1,Potency,[1],inactive
same,Potency,[2],inactive
same,Potency,[3],inactive
same,Potency,[20],inactive
same,Potency,[5],inactive
same,viability,[15],61.2%
same,Potency,[12],inactive
same,Potency,[6],inactive
same,Potency,[7],inactive
same,Potency,[9],inactive
Cc1ccc2c(=O)c3cccc(CC(=O)O)c3oc2c1C,Potency,[1],18.7 µM (active)
same,Potency,[2],inactive
same,Potency,[3],inactive
same,Potency,[5],18.7 µM (active)
same,Potency,[16],18.7 µM (active)
same,Potency,[7],20.9 µM (active)
same,Potency,[13],23.5 µM (active)
same,Potency,[19],inactive
same,Potency,[9],inactive
same,Potency,[10],inactive
O=c1[nH]c(=O)n([C@H]2C[C@@H](O)[C@@H](CO)O2)cc1C(F)(F)F,Potency,[1],7.43 µM (active)
same,Potency,[2],inactive
same,Potency,[3],16.6 µM (active)
same,Potency,[5],14.8 µM (active)
same,Potency,[14],inactive
same,Potency,[15],5.9 µM (active)
same,Potency,[16],inactive
same,Potency,[17],1.87 µM (active)
same,Potency,[7],10.5 µM (active)
same,Potency,[19],3.72 µM (active)
same,Potency,[8],inactive
same,Potency,[9],6.62 µM (active)
same,Potency,[10],9.35 µM (active)
CO[C@H]1/C=C\O[C@@]2(C)Oc3c(C)c(O)c4c(O)c(c(C=NN5CCN(C6CCCC6)CC5)c(O)c4c3C2=O)NC(=O)C(C)=CC=C[C@H](C)[C@H](O)[C@@H](C)[C@@H](O)[C@@H](C)[C@H](OC(C)=O)[C@H]1C,Potency,[1],0.187 µM (active)
same,Potency,[2],1.87 µM (active)
same,Potency,[3],0.418 µM (active)
same,Potency,[20],2.96 µM (active)
same,Potency,[5],0.418 µM (active)
same,Potency,[14],0.264 µM (active)
same,Potency,[15],7.43 µM (active)
same,Potency,[17],0.105 µM (active)
same,Potency,[6],0.059 µM (active)
same,Potency,[7],0.118 µM (active)
same,Potency,[13],0.118 µM (active)
same,Potency,[19],1.18 µM (active)
same,Potency,[8],14.8 µM (active)
O=C(O)C1=CC(O)C(O)[C@H](O)C1 (stereo partly specified),Potency,[1],inactive
same,Potency,[2],inactive
same,Potency,[3],inactive
same,Potency,[20],inactive
same,Potency,[14],inactive
same,viability,[15],118%
same,Potency,[16],inactive
same,Potency,[17],inactive
same,Potency,[12],inactive
same,Potency,[7],inactive
same,Potency,[19],inactive
same,Potency,[8],inactive
same,Potency,[9],inactive
same,Potency,[10],inactive
CN[C@@H]1[C@@H](O)[C@@H](O[C@@H]2[C@@H](O)[C@H](O[C@H]3O[C@H](CN)[C@@H](O)[C@H](O)[C@@H]3O)[C@@H](N)C[C@@H]2NC(=O)[C@@H](O)CN)OC[C@]1(C)O,Potency,[1],inactive
same,Potency,[2],inactive
same,Potency,[3],inactive
same,Potency,[11],inactive
same,Potency,[14],inactive
same,Potency,[16],18.7 µM (active)
same,Potency,[17],inactive
same,Potency,[12],inactive
same,Potency,[18],inactive
same,Potency,[7],inactive
same,Potency,[13],inactive
same,Potency,[19],inactive
same,Potency,[8],inactive
same,Potency,[9],7.43 µM (active)
CN1CCC(COc2cnc(-c3cccc(Cn4nc(-c5cccc(C#N)c5)ccc4=O)c3)nc2)CC1,Potency,[1],18.7 µM (active)
same,Potency,[2],18.7 µM (active)
same,Potency,[3],inactive
same,Potency,[5],0.0469 µM (active)
same,Potency,[14],16.6 µM (active)
same,Potency,[17],0.0332 µM (active)
same,Potency,[12],0.332 µM (active)
same,Potency,[18],0.59 µM (active)
same,Potency,[6],0.526 µM (active)
same,Potency,[7],1.05 µM (active)
same,Potency,[13],0.372 µM (active)
same,Potency,[19],inactive
same,Potency,[8],inactive
same,Potency,[10],inactive
